Screening results (PubChem BioAssay)
An excerpt weighted towards active compounds, which were near 0.93% of everything screened.
AGP1-GFP MLPCN – alters AGP1-GFP fluorescence in TOR pathway yeast screen; S. cerevisiae AGP1-GFP multiplex flow cytometry, 3 h; GFP as percent of DMSO wells; GFP response vs DMSO, % at 10 µM; hit rate 0.02% among 320,000;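 active = GFP response relative to DMSO above a set limit, near screen average plus 3 SD, cut at about 150% in these data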;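 also: median GFP channel fluorescence of the gated AGP1 strain per well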
MEP2-GFP yeast – alters MEP2-GFP fluorescence in TOR pathway yeast screen; S. cerevisiae MEP2-GFP strain, flow cytometry GFP, 3 h; 100% = DMSO control level; GFP response vs DMSO, % at 10 µM; hit rate 0.51% among 330,000;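 active = GFP response versus DMSO above a set limit, roughly screen mean plus 3 SD, cut at about 180% in these data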;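 also: median GFP fluorescence of the barcode-gated MEP2-GFP cells per well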
LAP4 TOR yeast – modulators of TOR pathway LAP4-GFP in S. cerevisiae; GFP response vs DMSO, % at 10 µM; S. cerevisiae LAP4-GFP multiplex, flow cytometry GFP, 3 h; median GFP as percent of DMSO wells; hit rate 0.34% among 320,000;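 active = GFP response vs DMSO above a set limit, about the screen mean plus 3 SD, cut at about 150% in these data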
RPL19A-GFP yeast – alters RPL19A-GFP fluorescence in TOR pathway yeast screen. S. cerevisiae RPL19A-GFP strain, flow cytometry, 3 h; stronger effect = lower value. percent response vs DMSO, % at 10 µM. hit rate 0.3% among 330,000. AID 2025;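 active = percent response vs DMSO below 50%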;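 also: median channel GFP fluorescence of the barcoded RPL19A-GFP strain; ratio of sample median GFP to plate DMSO average so 100% = DMSO; lower means less RPL19A-GFP as with rapamycin TOR inhibition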
CIT2 TOR yeast – alters CIT2-GFP fluorescence in TOR pathway yeast screen; AID 2029; S. cerevisiae CIT2-GFP strain, flow cytometry, 3 h; 100 means same as DMSO wells; GFP response vs DMSO, % at 10 µM; hit rate 0.065% among 320,000;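 active = GFP response relative to DMSO above a set limit, near the screen mean plus 3 SD, cut at about 150% in these data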;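 also: ratio of well median GFP fluorescence to mean of DMSO wells on the plate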
LAP4 cherry2 – reconfirmed LAP4-GFP TOR pathway modulator in yeast; shares compounds with LAP4 TOR yeast; S. cerevisiae LAP4-GFP strain, flow cytometry GFP, 3 h; GFP response vs DMSO, % at 10 µM; hit rate 20% among 590; AID 2621;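 active = GFP signal as percent of the solvent control above about 150%, meaning raised reporter expression, limit read from the data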;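 also: ratio of well median GFP fluorescence to plate DMSO mean so 100% = DMSO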
MEP2-GFP pick2 – yeast MEP2-GFP modulation, second cherry pick; shares compounds with LAP4 TOR yeast; S. cerevisiae MEP2-GFP strain, flow cytometry GFP, 3 h; GFP response vs DMSO, % at 10 µM; hit rate 10% among 590;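 active = GFP signal above 150% of the solvent control wells, that is a rise of more than half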;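 also: median channel GFP fluorescence of all gated yeast cells per well; ratio of median GFP to plate DMSO average so 100% = DMSO level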
RPL19A GFP CP2 – second confirmation of modulators of TOR reporter RPL19A-GFP in yeast. hit rate 3% among 590. shares compounds with LAP4 TOR yeast. S. cerevisiae RPL19A-GFP strain, flow cytometry GFP, 3 h; stronger effect = lower value; 100% means same as DMSO wells. AID 2623. GFP response vs DMSO, % at 10 µM;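 active = under 65% GFP response relative to DMSO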;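 also: median GFP channel fluorescence per well over the all cells gate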
CIT2-GFP pick2 – second confirmation of modulators of TOR reporter CIT2-GFP in yeast. shares compounds with LAP4 TOR yeast. GFP response vs DMSO, % at 10 µM. hit rate 8% among 590. AID 2624. S. cerevisiae CIT2-GFP strain, flow cytometry GFP, 3 h; DMSO control wells read 100%;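 active = GFP response vs DMSO above about 150%, limit read from the data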;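 also: median green fluorescence per well over all gated yeast cells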
AGP1-GFP pick2 – second confirmation of modulators of TOR reporter AGP1-GFP in yeast | shares compounds with LAP4 TOR yeast | 590 tested, under 10 active | percent response vs DMSO, % at 10 µM | S. cerevisiae AGP1-GFP strain, flow cytometry GFP, 3 h;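 active = over 150 percent of DMSO response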;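 also: median GFP channel fluorescence over all cells without mother daughter split; sample median GFP divided by mean DMSO control so 100% equals DMSO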
Yeast autofluor – compound is autofluorescent in yeast s288c cells; shares compounds with LAP4 TOR yeast; S. cerevisiae s288c, 520 nm autofluorescence, flow cytometry, 3 h; stronger effect = higher value; zero means same as solvent-only cells; fluorescence change (kMESF span) at 33 µM; 610 tested, under 10 active; AID 2757;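 active = fluorescence span over the dose series, or activity score, above about 33, limit read from the data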
* marks the source's active call; other numbers are inactive results; . = not tested or not shown.

SMILES	AGP1-GFP MLPCN	MEP2-GFP yeast	LAP4 TOR yeast	RPL19A-GFP yeast	CIT2 TOR yeast	LAP4 cherry2	MEP2-GFP pick2	RPL19A GFP CP2	CIT2-GFP pick2	AGP1-GFP pick2	Yeast autofluor
CCCCC1OC23CCCCC2C(C#N)(C(=N)O3)C1(C#N)C#N (centres undefined)	70.2	189.3*	96.6	63.5	92.8	.	.	.	.	.	0.31
Cc1ccc(NC(=O)CC2Oc3ccc(C)cc3NC2=O)c(C)c1 (centres undefined)	99.2	102.3	95.5	102.6	100.1	.	.	.	.	.	.
O=[N+]([O-])c1ccc(N=Nc2c(Cl)cc(O)cc2Cl)cc1	81.1	106.8	278.3*	95.9	83.8	.	.	.	.	.	0.82
O=C(Nc1cccnc1Cl)c1cc(-c2ccc(Br)cc2)on1	106.7	103.7	111.3	106.7	105.1	.	.	.	.	.	.
Cc1cccc(NC(=O)c2nc[nH]c2C(=O)NCC(=O)OC(C)(C)C)c1	93.1	97.9	168.4*	97.1	112.2	117.2	104.8	91.6	90.4	93.7	.
O=C(COC(=O)c1cc2ccccc2cc1O)NC(=O)NCc1ccco1	96.3	104.3	89.8	100.6	99.8	.	.	.	.	.	.
O=C(O)c1nn(-c2ccccc2C(F)(F)F)cc1O	99.5	93.4	94.6	97.6	105.0	.	.	.	.	.	.
COCn1ccnc1C(O)(c1ccc(OC)cc1)c1ccc(OC)cc1	108.2	106.7	94.1	111.7	112.2	.	.	.	.	.	.
CC(Oc1ccc(Br)cc1)C(=O)Nc1ccc(S(=O)(=O)N(C)C2CCN(C)CC2)cc1 (centres undefined)	105.4	94.0	105.7	97.7	104.1	.	.	.	.	.	.
Cc1ccc(N2C(=O)CC(Sc3ncn[nH]3)C2=O)cc1C (centres undefined)	94.9	90.1	150.8*	98.2	91.1	.	.	.	.	.	-0.1
CCCCCCCCC/C(=N\O)c1ccccn1	87.1	104.1	227.9*	83.6	104.5	.	.	.	.	.	-0.2
C=C1CCN([C@H](C(=O)OCc2ccc(C)cc2)C(C)C)S(=O)(=O)c2ccccc21	84.6	94.9	106.4	94.4	90.7	.	.	.	.	.	.
COC(=O)/C(=C/c1c[nH]c2ccccc12)[N+](=O)[O-]	89.1	87.5	177.9*	85.4	86.3	.	.	.	.	.	0.1
Oc1c(Br)cc(Br)cc1/C=N/c1nccs1	58.8	88.2	194.1*	82.7	73.3	132.3	122.3	75.1	107.1	93.3	.
CC(=O)OC[C@]12CC[C@H]3[C@@](C)(CC[C@H]4C(C)(C)CCC[C@]34C)[C@@H]1C[C@H](C1=CC(=O)O[C@@H]1OC(C)=O)O2	80.2	103.7	154.5*	95.4	104.5	210.4*	172.9*	97.6	172.4*	100.0	4.41
C[C@H](NC(=O)c1[nH]cnc1C(=O)Nc1ccc(Cl)cc1)C(=O)OC(C)(C)C	85.5	90.5	158.0*	97.1	89.4	109.2	108.3	93.3	96.0	95.4	.
CCCNC(=O)C1(O)c2cc(Br)ccc2NC(=O)N1c1ccc(Cl)cc1 (centres undefined)	100.0	98.0	93.5	100.0	100.2	.	.	.	.	.	.
O=C1c2cccc3c(N4CCCCC4)ccc(c23)C(=O)N1c1ccccn1	96.1	107.5	104.5	102.0	101.2	.	.	.	.	.	.
COc1cc2cc(CCCOC(=O)c3ccc4c(c3)OCO4)oc(=O)c2cc1OC	98.8	96.5	94.7	97.3	95.5	.	.	.	.	.	.
O=C1c2ccccc2C(=O)N1OS(=O)(=O)c1ccc(F)cc1	93.1	102.4	157.5*	98.8	100.8	.	.	.	.	.	1.62
CS(=O)(=O)c1nc(-c2ccccc2)cc(C(F)(F)F)n1	110.7	141.8	160.1*	86.2	79.8	.	.	.	.	.	0.51
CCCc1cc(N2CCOCC2)n2nc(C)c(-c3ccccc3)c2n1	94.1	109.0	99.1	102.8	98.8	.	.	.	.	.	.
CCCCN1C[C@H](Cc2ccccc2)[C@@H](CC(=O)NCc2ccc(OC)cc2)C1=O	102.2	141.3	159.2*	88.5	101.2	97.1	99.8	101.7	106.3	104.7	.
Cc1cc(NC(=O)CCS(=O)(=O)c2nc(-c3ccccc3)cc(C(F)(F)F)n2)no1	112.6	103.7	111.4	99.7	98.8	.	.	.	.	.	.
O=C(CN(C(=O)CNC(=O)c1cccs1)c1ccccc1)NC1CCCCC1	98.6	105.5	90.7	99.4	91.8	.	.	.	.	.	.
SMILES	AGP1-GFP MLPCN	MEP2-GFP yeast	LAP4 TOR yeast	RPL19A-GFP yeast	CIT2 TOR yeast	LAP4 cherry2	MEP2-GFP pick2	RPL19A GFP CP2	CIT2-GFP pick2	AGP1-GFP pick2	Yeast autofluor
Cc1ccc(NS(=O)(=O)c2cccc([N+](=O)[O-])c2)nc1	103.0	101.9	98.3	106.0	104.3	.	.	.	.	.	.
O=C1N(c2ccccc2C(F)(F)F)O[C@]1(c1ccccc1)C1CCCCC1	71.0	89.3	84.6	95.2	99.1	106.7	101.5	105.5	115.3	106.9	-0.1
[O-][n+]1cccc2c(Br)cc(Br)c(O)c21	107.9	100.3	163.2*	101.0	117.8	.	.	.	.	.	1.12
O=C1c2cccc3c([N+](=O)[O-])ccc(c23)C(=O)N1c1ccccn1	82.8	301.2*	193.0*	115.3	191.4*	193.3*	324.5*	121.7	195.6*	114.2	13.1
CC(C)(C)NC(=O)[C@@H]1C[C@@H]2CCCC[C@@H]2CN1C[C@@H](O)[C@H](Cc1ccccc1)NC(=O)[C@H](CC(N)=O)NC(=O)c1ccc2ccccc2n1	81.8	96.1	95.9	100.2	79.1	107.2	113.5	95.9	112.6	100.7	.
Cc1nc(C)n(CC(C)C(=O)N2CCN(S(=O)(=O)c3ccc(Cl)cc3)CC2)n1 (centres undefined)	104.3	104.2	95.7	100.8	101.8	.	.	.	.	.	.
CCOC(=O)C1=C(COC(=O)CNC(=O)c2ccc(C(C)(C)C)cc2)NC(=O)NC1C (centres undefined)	104.0	98.9	101.8	97.0	92.0	.	.	.	.	.	.
COC(=O)c1cn(C(=O)c2ccc(OC)c(OC)c2)c2ccccc12	101.6	113.4	102.6	106.5	106.1	.	.	.	.	.	.
COC(=O)CCN(C(=O)C1C2CC3CC(C2)CC1C3)c1ccccn1 (centres undefined)	106.8	93.4	154.0*	95.1	96.0	111.2	125.8	100.8	122.4	102.0	.
NS(=O)(=O)c1ccc(CCNC(=O)C(=O)c2cn(CC(=O)N3CCOCC3)c3ccccc23)cc1	109.2	113.2	104.3	98.9	171.3*	102.9	101.5	99.2	106.3	99.4	.
CN(C)c1ccc(/C=C/c2cc[n+]([O-])cc2)cc1	103.9	130.3	108.9	101.7	108.4	.	.	.	.	.	.
